Laboratory results as given in PubChem BioAssay (NCATS).
Records with an inconclusive call do not appear. Where a structure was tested more than once in an assay, its records may differ in their call. Calls of active or inactive are those of the source. Unless noted, the call rests on the fitted dose curve; in most records, active means well fitted curve in the direction sought with a large enough effect; inconclusive means small, poorly fitted or top-dose-only effect, or another doubt; inactive means no such curve, though single readings can be large; an effect the other way counts as inactive or inconclusive.

How the values were obtained:
[1] = molecular target: DNA polymerase III PolC-type (Bacillus subtilis (strain 168)) (UniProt P13267); assay: qHTS Validation Assay for the Inhibitors of DNA Replication in Gram-Positive Bacteria (AID 485295);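 further: reconstituted holoenzyme with PolC plus beta clamp SSB and primase; PicoGreen fluorescence of double-stranded DNA made on primed circular M13 template; series mostly up to about 57 µM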
Summary of the method: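 PicoGreen fluorescence (ex 480–485/em 535–540 nm) reports dsDNA synthesized on ssM13Gori template with dNTPs/NTPs. Enzyme: holoenzyme rebuilt from purified PolC, beta subunit, SSB and primase. Compound preincubated before substrate addition; RT throughout.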

[2] = molecular target: Tumor susceptibility gene 101 protein (Homo sapiens) (UniProt Q99816); assay: qHTS Validation Assay for Iinhibitors of HIV-1 Budding by Blocking the Interaction of PTAP/TSG101 (AID 485342; calls by dose curve)
Summary of the method: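 FP read-out: FITC-PTAP peptide, 50 nM final, binding Tsg101 binding domain, 10 uM final; 20 min r.t.; 10 mM HEPES pH 7.5, 0.15 M NaCl, 0.01% Tween 20, 3 mM EDTA, 0.1 mM TCEP.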

[3] = qHTS Validation Assay to Find Inhibitors of Chronic Active B-Cell Receptor Signaling (AID 485345; active means well fitted curve in the direction sought with a large enough effect in the main read-out, with a control signal flat, not every such curve was filed as active)
Summary of the method: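 TMD8 ABC-DLBCL cells stably carrying doxycycline-inducible IkappaBalpha–green luciferase fusion plus unfused red luciferase; compounds 46 uM to 3 nM, 4 h at 37C with doxycycline. Corrected green/red luminescence ratio normalized to 10 uM MG-132 and basal cell wells; curves fitted.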

[4] = molecular target: Beta-2 adrenergic receptor (Homo sapiens) (UniProt P07550); assay: qHTS validation assay of beta-arrestin-biased ligands of beta2-adrenergic receptor (AID 485366)
Summary of the method: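 Tango cells expressing recombinant beta2-AR and beta-arrestin with tTA-driven luciferase, in DMEM with 1% FBS. Compounds were titrated up to 46 microM for 18 hr at 37 degrees C. Luminescence was read 15 min after substrate; curves were fitted and class-assigned.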

[5] = molecular target: Thioredoxin reductase 1, cytoplasmic (Rattus norvegicus) (UniProt O89049); assay: qHTS Assay for Substrates of Mammalian Selenoprotein Thioredoxin Reductase 1 (TrxR1) (AID 488772);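 further: NADPH fluorescence in the first read after selenite addition and not the 8 min delta; series mostly up to about 57 µM; a drop in NADPH fluorescence below the no-compound background marks a TrxR1 substrate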
Summary of the method: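 Quantitative HTS in Tris-HCl buffer at pH 7.5 with EDTA and Tween-20, using rat TrxR1, 400 uM NADPH and 400 uM selenite (final). A fall in initial NADPH fluorescence relative to background marked substrate behaviour.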

[6] = molecular target: Thioredoxin reductase 1, cytoplasmic (Rattus norvegicus) (UniProt O89049); assay: qHTS Assay for Inhibitors of Mammalian Selenoprotein Thioredoxin Reductase 1 (TrxR1) (AID 488773); details: Potency: inhibition;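 further: drop in NADPH fluorescence over an 8 min run after selenite addition; series mostly up to about 57 µM; nearly all actives have a fitted effect of over 40% in size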
Summary of the method: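 Steps: enzyme (90 nM) plus NADPH (400 uM final), 5 min at ~22 deg C; compound added, 15 min; selenite (400 uM final) added; fluorescence followed for 8 min. Concentration-response curves derived from the normalized delta values.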

[7] = molecular target: Flap endonuclease 1 (Homo sapiens) (UniProt P39748); assay: qHTS Validation Assay for the Inhibitors of Human Flap endonuclease 1 (FEN1) (AID 488816)
Summary of the method: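 Human FEN1 (10 nM) preincubated 15 min at room temperature with compounds, then flap DNA substrate added at 50 nM final. Fluorescence read at 0 and 15 min; concentration-response fitted with four-parameter Hill equation.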

[8] = molecular target: M-phase phosphoprotein 8 (Homo sapiens) (UniProt Q99549); assay: qHTS Validation Assay for Inhibitors for MPP8 Chromodomain Interactions with Methylated Histone Tails (AID 488949); further: nearly all actives have a fitted effect of over 55% in size; further: potency means the concentration at half of the fitted maximal effect
Summary of the method: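 AlphaScreen read-out: streptavidin donor and nickel chelate acceptor beads (final 10 ug/mL), 30 min in the dark at RT. Complex of 50 nM MPP8 and 50 nM b-H3(1-18)K9me3 peptide had been exposed to compounds for 30 min beforehand.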

[9] = molecular target: Chromobox protein homolog 1 (Homo sapiens) (UniProt P83916); assay: qHTS Validation Assay for Inhibitors of HP1-beta Chromodomain Interactions with Methylated Histone Tails (AID 488953); further: nearly all actives have a fitted effect of over 50% in size; further: potency means the concentration at half of the fitted maximal effect
Summary of the method: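 HP1-beta (50 nM) preformed 30 min with biotinylated H3(1-18)K9me3 peptide (50 nM) in PBS pH 7.4, 0.01% Tween-20. Compounds added for 30 min at room temperature. Complex disruption read by AlphaScreen with streptavidin donor/nickel chelate acceptor beads (10 ug/mL each).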

[10] = molecular target: Methanococcus maripaludis chaperonin (MmCpn) (UniProt Q6LX38); assay: High-Throughput Screening for Modulators of Cytosolic Chaperonin Activity: MmCpn Primary Screen (AID 488978);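 further: 50 nM MmCpn enzyme hydrolysing 30 µM ATP at 37 °C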
Summary of the method: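 ADP formation read by HTRF Transcreener, 665/590 nm emission after 320 nm excitation. Enzyme: archaeal chaperonin at 50 nM final; substrate ATP 30 uM final; 10 min, 37C, after 5 min compound preincubation at RT.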

[11] = molecular target: D(1A) dopamine receptor (Homo sapiens) (UniProt P21728); assay: HTS Assay for Allosteric Agonists of the Human D1 Dopamine Receptor: Primary Screen for Agonists (AID 488981)
Summary of the method: (§1)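 Tetracycline-induced HEK293 Trex D1 cells with forced coupling to calcium, loaded with no-wash calcium dye; kinetic fluorescence read 180 s after compound addition for agonism, then a further 180 s after an EC20 dopamine challenge for potentiation.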

[12] = molecular target: D(1A) dopamine receptor (Homo sapiens) (UniProt P21728); assay: HTS Assay for Allosteric Agonists of the Human D1 Dopamine Receptor: Primary Screen for Potentiators (AID 488982)
Summary of the method: as §1

[13] = molecular target: D(1A) dopamine receptor (Homo sapiens) (UniProt P21728); assay: HTS Assay for Allosteric Agonists of the Human D1 Dopamine Receptor: Primary Screen for Antagonists (AID 488983);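 further: calcium flux response to an EC80 dopamine challenge measured with no-wash dye; nearly all actives have a fitted effect of over 65% in size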; further: potency means the concentration at half of the fitted maximal effect
Summary of the method: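 Tetracycline-induced HEK293 T-REx D1 line, force-coupled to calcium flux, read with no-wash calcium dye. Compound added after 10 s baseline, read 180 s for agonism, then EC80 dopamine added and read a further 180 s.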

[14] = molecular target: ATP-dependent 6-phosphofructokinase (Trypanosoma brucei brucei) (UniProt O15648); assay: qHTS Assay to Find Inhibitors of T. brucei phosphofructokinase: hit validation (AID 492961); further: series mostly up to about 51 µM
Summary of the method: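 Luminescence from ADP-Glo reports ADP generated as T. brucei PFK (1.25 nM) phosphorylates 0.5 mM fructose-6-phosphate using 0.1 mM ATP. Reactions ran 45 min at room temperature, pH 8.0.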

[15] = Quantitative high throughput screen for delayed death inhibitors of the malarial parasite plastid, 96 hour incubation (AID 488745); further: nearly all actives have a fitted effect of over 70% in size; further: potency means the concentration at half of the fitted maximal effect
Summary of the method: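 Luciferase-expressing P. falciparum in erythrocytes (2% hematocrit, 0.1% parasitemia) incubated with compound for 96 h at 37 C, 5% CO2, in RPMI 1640 with 0.5% Albumax. Growth inhibition read as decreased luminescence.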

[16] = Quantitative high throughput screen for delayed death inhibitors of the malarial parasite plastid, 48 hour incubation (AID 488752); further: nearly all actives have a fitted effect of over 65% in size; further: potency means the concentration at half of the fitted maximal effect
Summary of the method: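 Erythrocytes infected with firefly luciferase-expressing P. falciparum (2% hematocrit, 0.1% parasitemia) cultured with compound for 48 h at 37 C, 5% CO2, in RPMI 1640/0.5% Albumax. Growth inhibition read as loss of luminescence.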

[17] = molecular target: Transient receptor potential cation channel subfamily V member 1 (Homo sapiens) (UniProt Q8NER1); assay: HTS Assay for Compounds that Act as Enhancers of the Vanilloid Receptor 1 (AID 488979)
Summary of the method: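 TRPV1 cells loaded with Fluo-8 calcium dye; compound added and Ca2+ signal (ex 480/em 520 nm) followed 3 min, then capsaicin at EC20 added and read 2 more min to detect enhancement.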

[18] = molecular target: Thyrotropin receptor (Homo sapiens) (UniProt P16473); assay: qHTS Assay for Antagonists of the Thyroid Stimulating Hormone Receptor (AID 488980); further: series mostly up to about 58 µM
Summary of the method: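 TSHR-HEK293 cells; 70 uM RO 20-1724 PDE inhibitor; compound + EC80 TSH (4 nM final); anti-cAMP cryptate antibody/cAMP-d2 in lysis buffer, 30 min RT; HTRF 665/620 nm read.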

[19] = molecular target: Tyrosyl-DNA phosphodiesterase 1 (Homo sapiens) (UniProt Q9NUW8); assay: Confirmation Assay for Inhibitors of Tyrosyl-DNA Phosphodiesterase (TDP1) (AID 489007); details: recombinant human TDP1 enzymatic activity, dose-response; further: potency means the concentration at half of the fitted maximal effect; nearly all actives have a fitted effect of over 40% in size
Summary of the method: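 Recombinant human Tdp1 (1 nM final), expressed in E. coli, preincubated 15 min with compound. Then 15 nM 5'-biotin/3'-phosphotyrosine-FITC DNA substrate added for 5 min at room temperature. AlphaScreen beads (10 ug/ml) added for 10 min; cleavage gives signal loss.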

[20] = molecular target: ATP-dependent 6-phosphofructokinase (Trypanosoma brucei brucei) (UniProt O15648); assay: qHTS Validation Assay to Find Inhibitors of T. brucei phosphofructokinase (AID 485368); further: potency means the concentration at half of the fitted maximal effect
Summary of the method: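 Activity was read as ADP production by luminescence (ADP-Glo) after 45 min at room temperature. The enzyme was 1.25nM PFK in 0.1M TEA pH 8.0 with 0.5 mM F6P, 0.1mM ATP and 5 mM MgCl2. Compounds were titrated up to 57 uM and % activity normalized to no-enzyme and full-enzyme controls.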

Measured: Potency

Chain of M-phase phosphoprotein 8 (Homo sapiens) (Q99549 whole entry, looked up): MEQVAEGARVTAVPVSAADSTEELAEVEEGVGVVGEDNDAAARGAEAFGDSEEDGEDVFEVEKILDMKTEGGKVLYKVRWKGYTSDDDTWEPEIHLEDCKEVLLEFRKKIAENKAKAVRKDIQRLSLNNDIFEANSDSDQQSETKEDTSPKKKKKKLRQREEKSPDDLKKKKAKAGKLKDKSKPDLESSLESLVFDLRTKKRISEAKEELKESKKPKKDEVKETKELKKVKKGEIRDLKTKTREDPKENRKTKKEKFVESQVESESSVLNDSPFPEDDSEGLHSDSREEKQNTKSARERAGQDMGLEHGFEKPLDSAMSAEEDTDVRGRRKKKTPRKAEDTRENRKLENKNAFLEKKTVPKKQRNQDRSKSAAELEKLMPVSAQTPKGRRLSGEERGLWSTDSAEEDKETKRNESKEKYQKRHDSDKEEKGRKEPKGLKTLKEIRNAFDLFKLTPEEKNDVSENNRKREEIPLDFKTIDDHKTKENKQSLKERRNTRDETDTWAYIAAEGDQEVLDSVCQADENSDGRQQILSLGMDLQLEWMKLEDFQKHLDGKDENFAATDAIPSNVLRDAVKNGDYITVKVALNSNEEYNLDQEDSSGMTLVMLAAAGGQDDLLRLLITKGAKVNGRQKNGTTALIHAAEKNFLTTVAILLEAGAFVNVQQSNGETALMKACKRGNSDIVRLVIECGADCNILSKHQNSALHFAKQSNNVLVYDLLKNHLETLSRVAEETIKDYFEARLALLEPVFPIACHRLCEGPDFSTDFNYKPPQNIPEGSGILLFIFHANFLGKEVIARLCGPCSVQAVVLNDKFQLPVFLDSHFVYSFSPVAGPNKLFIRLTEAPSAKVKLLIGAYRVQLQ
Chain of Beta-2 adrenergic receptor (Homo sapiens) (P07550 whole entry, looked up): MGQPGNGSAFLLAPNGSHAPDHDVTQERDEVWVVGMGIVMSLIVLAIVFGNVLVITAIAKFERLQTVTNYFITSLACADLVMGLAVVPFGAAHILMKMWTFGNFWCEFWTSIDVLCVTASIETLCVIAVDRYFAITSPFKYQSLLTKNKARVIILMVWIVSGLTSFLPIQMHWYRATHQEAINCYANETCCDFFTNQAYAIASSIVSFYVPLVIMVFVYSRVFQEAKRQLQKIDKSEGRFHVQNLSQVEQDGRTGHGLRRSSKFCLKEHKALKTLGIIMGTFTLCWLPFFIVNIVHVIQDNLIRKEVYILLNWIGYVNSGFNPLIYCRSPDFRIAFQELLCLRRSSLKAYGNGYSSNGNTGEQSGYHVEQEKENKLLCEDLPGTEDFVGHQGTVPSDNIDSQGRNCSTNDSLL
Chain of Thioredoxin reductase 1, cytoplasmic (Rattus norvegicus) (O89049 whole entry, looked up): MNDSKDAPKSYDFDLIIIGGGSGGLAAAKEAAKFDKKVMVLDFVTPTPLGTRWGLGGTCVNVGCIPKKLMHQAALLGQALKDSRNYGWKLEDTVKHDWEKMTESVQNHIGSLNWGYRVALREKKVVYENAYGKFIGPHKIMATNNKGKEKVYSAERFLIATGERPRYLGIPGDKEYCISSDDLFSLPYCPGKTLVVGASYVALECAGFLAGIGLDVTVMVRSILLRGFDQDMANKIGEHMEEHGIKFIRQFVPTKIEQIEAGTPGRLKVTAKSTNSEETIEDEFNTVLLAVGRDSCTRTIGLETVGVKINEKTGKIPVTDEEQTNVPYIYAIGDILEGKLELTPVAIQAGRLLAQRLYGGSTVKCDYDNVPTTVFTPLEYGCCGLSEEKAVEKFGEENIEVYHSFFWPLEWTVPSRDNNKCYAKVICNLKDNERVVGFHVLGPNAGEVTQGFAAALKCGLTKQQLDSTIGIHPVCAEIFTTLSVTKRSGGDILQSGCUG
Chain of DNA polymerase III PolC-type (Bacillus subtilis (strain 168)) (P13267 whole entry, looked up): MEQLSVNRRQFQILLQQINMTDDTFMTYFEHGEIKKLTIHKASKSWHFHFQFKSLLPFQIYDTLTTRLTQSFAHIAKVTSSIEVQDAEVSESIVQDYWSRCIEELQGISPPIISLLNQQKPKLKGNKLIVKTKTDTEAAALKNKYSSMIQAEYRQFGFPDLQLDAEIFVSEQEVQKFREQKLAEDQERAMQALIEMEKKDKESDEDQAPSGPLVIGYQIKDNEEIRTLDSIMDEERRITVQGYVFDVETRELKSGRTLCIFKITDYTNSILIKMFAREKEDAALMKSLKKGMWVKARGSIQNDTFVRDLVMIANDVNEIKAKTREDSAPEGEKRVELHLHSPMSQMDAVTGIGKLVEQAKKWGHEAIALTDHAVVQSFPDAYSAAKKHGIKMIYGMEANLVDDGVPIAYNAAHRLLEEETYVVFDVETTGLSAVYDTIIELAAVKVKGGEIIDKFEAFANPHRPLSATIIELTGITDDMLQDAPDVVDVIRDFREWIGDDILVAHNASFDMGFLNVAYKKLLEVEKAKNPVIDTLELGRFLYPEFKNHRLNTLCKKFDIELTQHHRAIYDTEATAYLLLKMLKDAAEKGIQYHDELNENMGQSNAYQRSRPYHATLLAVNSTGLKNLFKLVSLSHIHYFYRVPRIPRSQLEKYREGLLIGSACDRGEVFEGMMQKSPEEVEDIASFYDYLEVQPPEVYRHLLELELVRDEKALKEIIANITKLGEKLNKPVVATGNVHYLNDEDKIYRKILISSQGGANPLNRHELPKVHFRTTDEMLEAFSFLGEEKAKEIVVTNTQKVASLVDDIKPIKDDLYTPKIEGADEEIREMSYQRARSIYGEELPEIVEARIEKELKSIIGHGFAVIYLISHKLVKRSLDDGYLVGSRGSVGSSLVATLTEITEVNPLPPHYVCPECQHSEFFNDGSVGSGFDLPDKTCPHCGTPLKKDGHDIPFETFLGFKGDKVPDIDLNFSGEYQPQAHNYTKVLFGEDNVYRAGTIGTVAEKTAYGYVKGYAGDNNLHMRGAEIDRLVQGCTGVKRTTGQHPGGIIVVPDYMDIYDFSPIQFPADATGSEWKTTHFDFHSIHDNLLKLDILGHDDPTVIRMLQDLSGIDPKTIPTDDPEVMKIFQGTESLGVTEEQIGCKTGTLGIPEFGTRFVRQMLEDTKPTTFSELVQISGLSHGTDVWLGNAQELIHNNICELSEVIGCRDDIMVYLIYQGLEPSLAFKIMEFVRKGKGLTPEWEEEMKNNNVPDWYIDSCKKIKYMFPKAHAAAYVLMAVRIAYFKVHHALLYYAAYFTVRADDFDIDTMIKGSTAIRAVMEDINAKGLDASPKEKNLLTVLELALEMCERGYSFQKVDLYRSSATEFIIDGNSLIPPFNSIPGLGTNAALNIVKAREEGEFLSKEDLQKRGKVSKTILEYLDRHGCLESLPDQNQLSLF
Chain of Chromobox protein homolog 1 (Homo sapiens) (P83916 whole entry, looked up): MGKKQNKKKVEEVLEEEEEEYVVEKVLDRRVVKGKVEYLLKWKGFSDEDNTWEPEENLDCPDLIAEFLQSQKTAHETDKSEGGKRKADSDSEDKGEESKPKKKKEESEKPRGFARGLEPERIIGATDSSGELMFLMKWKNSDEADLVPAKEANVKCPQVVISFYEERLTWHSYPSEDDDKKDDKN
Chain of D(1A) dopamine receptor (Homo sapiens) (P21728 whole entry, looked up): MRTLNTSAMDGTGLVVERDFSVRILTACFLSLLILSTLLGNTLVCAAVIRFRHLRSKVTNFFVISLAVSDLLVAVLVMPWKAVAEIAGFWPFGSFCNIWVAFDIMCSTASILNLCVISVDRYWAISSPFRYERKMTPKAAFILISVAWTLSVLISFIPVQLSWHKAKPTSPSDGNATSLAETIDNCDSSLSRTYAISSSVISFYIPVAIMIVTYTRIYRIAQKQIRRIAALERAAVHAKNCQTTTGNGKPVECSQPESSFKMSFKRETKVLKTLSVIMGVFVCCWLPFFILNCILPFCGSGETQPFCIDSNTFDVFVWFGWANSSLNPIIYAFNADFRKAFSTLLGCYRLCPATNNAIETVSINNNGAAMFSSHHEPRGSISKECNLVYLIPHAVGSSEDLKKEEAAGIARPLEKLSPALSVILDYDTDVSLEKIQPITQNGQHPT
Chain of Flap endonuclease 1 (Homo sapiens) (P39748 whole entry, looked up): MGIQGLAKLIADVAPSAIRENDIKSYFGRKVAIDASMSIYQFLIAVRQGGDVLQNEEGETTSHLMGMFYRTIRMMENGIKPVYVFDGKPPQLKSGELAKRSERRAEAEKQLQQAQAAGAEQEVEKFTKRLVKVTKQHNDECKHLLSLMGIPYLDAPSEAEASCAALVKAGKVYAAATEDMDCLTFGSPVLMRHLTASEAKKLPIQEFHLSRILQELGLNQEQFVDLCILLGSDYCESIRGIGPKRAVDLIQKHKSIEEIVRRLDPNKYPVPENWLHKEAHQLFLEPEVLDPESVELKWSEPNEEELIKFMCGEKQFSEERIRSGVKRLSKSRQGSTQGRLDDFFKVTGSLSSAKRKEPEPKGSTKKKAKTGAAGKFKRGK
Chain of ATP-dependent 6-phosphofructokinase (Trypanosoma brucei brucei) (O15648 whole entry, looked up): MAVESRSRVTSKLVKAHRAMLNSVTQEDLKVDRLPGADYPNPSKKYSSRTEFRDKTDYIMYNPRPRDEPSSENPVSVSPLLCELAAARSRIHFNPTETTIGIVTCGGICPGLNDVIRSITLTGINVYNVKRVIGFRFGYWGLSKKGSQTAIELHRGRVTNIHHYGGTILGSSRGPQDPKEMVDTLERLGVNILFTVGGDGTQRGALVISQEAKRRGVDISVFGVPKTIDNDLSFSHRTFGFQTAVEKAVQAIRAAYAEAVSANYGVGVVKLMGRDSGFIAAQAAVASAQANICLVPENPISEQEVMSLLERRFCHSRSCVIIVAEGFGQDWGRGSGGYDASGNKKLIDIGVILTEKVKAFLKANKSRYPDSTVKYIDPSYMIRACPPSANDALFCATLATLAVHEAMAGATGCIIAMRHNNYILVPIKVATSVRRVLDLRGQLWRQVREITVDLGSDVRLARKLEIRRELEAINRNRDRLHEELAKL

Clc1ccc2nsnc2c1NC1=NCCN1
not listed: [15] | [16] | [17] | [18] | [19] | [20]
inactive: all other assays above

CC(COc1ccccc1)N(CCCl)Cc1ccccc1 (stereo not drawn)
not listed: [6] | [7] | [8] | [9] | [14] | [19] | [20]
inactive: all other assays above

CS(=O)(=O)Nc1ccc([N+](=O)[O-])cc1Oc1ccccc1
active: [19] 8.91 µM
not listed: [7] | [20]
inactive: all other assays above

COc1nc(C)nc(Cl)c1NC1=NCCN1
not listed: [19] | [20]
inactive: all other assays above

O=C(C1CCCCC1)N1CC(=O)N2CCc3ccccc3C2C1 (stereo not drawn)
not listed: [6] | [14] | [18] | [19] | [20]
inactive: all other assays above

CC[N+](CC)(CC)CCOc1cccc(OCC[N+](CC)(CC)CC)c1OCC[N+](CC)(CC)CC
not listed: [6] | [8] | [9] | [15] | [19] | [20]
inactive: all other assays above

CCCCc1oc2ccccc2c1C(=O)c1cc(I)c(OCCN(CC)CC)c(I)c1
active: [15] 8.28 µM | [16] 9.28 µM | [9] 44.7 µM
not listed: [13] | [14] | [19] | [20]
inactive: all other assays above

CCC1(C)CC(=O)NC1=O (stereo not drawn)
not listed: [6] | [14] | [18] | [19] | [20]
inactive: all other assays above

CC(CCc1ccc(O)cc1)NCCc1ccc(O)c(O)c1 (stereo not drawn)
active: [15] 5.86 µM | [16] 13.1 µM
not listed: [6] | [9] | [12] | [14] | [19] | [20]
inactive: all other assays above

COc1ccc2[nH]cc(CCNC(C)=O)c2c1
not listed: [14] | [19] | [20]
inactive: all other assays above

NC(=O)OCC(COC(N)=O)c1ccccc1
not listed: [6] | [14] | [19] | [20]
inactive: all other assays above

O=C(c1ccc(F)cc1)C1CCN(CCn2c(=O)[nH]c3ccccc3c2=O)CC1
active: [13] 5.62 µM
not listed: [14] | [15] | [16] | [19] | [20]
inactive: all other assays above

COc1cc2nc(N(C)CCCNC(=O)C3CCCO3)nc(N)c2cc1OC (stereo not drawn)
not listed: [6] | [14] | [15] | [16] | [17] | [18] | [19] | [20]
inactive: all other assays above

CN(Cc1cnc2nc(N)nc(N)c2n1)c1ccc(C(=O)N[C@@H](CCC(=O)O)C(=O)O)cc1
active: [20] 37.9 µM
79.4 µM (active) and inactive: [8]
not listed: [9] | [19]
inactive: all other assays above

CCOC(=O)C(C)(C)Oc1ccc(Cl)cc1
not listed: [14] | [19] | [20]
inactive: all other assays above

Nc1nnc(-c2cccc(Cl)c2Cl)c(N)n1
not listed: [5] | [12] | [19] | [20]
inactive: all other assays above
